These compounds were tested on HNSC (assay: growth inhibition (% activity, log2 RLU normalised to DMSO / staurosporine); higher = more growth inhibition). Conditions: 33 µM.
Summary of the method: (§1)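 In triplicate, pHGG cell lines and H9-derived neural stem cells were treated for 7 days at 37 °C, 5% CO2 with approved drugs at a single final concentration of about 33 μM, added by pin tool. CellTiter-Glo luminescence, after log2 transformation, was normalised on each plate to % activity between solvent and positive control wells. Growth inhibition is reported as the median across replicates.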

| Compound | growth inhibition |
| --- | --- |
| CC=CC1=C(C(=O)O)N2C(=O)[C@@H](NC(=O)[C@H](N)c3ccc(O)cc3)[C@H]2SC1 | -1.83% |
| O=C1[C@@H]2[C@H]3CC[C@H](C3)[C@@H]2C(=O)N1C[C@@H]1CCCC[C@H]1CN1CCN(c2nsc3ccccc23)CC1 | 2.62% |
| CC(=O)S[C@@H]1CC2=CC(=O)CC[C@]2(C)[C@H]2CC[C@@]3(C)[C@@H](CC[C@@]34CCC(=O)O4)[C@H]12 | 1.61% |
| NCCC(O)(P(=O)(O)O)P(=O)(O)O | 2.52% |
| CCN(CC)C(=O)C1(c2ccccc2)CC1CN (stereo not drawn) | 1.54% |
| NC12CC3CC(CC(C3)C1)C2 | -2.35% |
| COc1ccc2cc(CCC(C)=O)ccc2c1 | 31.7% |
| Nc1ccc(/N=N/c2ccccc2)c(N)n1 | 9.5% |
| CN(C)C/C=C/C(=O)Nc1cc2c(Nc3ccc(F)c(Cl)c3)ncnc2cc1O[C@H]1CCOC1 | 59.4% |
| CC(C)OC(=O)C(C)(C)Oc1ccc(C(=O)c2ccc(Cl)cc2)cc1 | 54.6% |
| CCOc1ccccc1OC(c1ccccc1)C1CNCCO1 (stereo not drawn) | -1.38% |
| Cn1c(=O)c2c(ncn2CC(O)CO)n(C)c1=O (stereo not drawn) | 2.09% |
| CCCCCN(C)CCC(O)(P(=O)(O)O)P(=O)(O)O | 5.06% |
| COc1ccc(-n2nc(C(N)=O)c3c2C(=O)N(c2ccc(N4CCCCC4=O)cc2)CC3)cc1 | -3.66% |
| O=C(O)CCc1nc(-c2ccccc2)c(-c2ccccc2)o1 | -2.45% |
| N=C(N)NCCN1CCCCCCC1 | 5.04% |
| CCCc1nn(C)c2c(=O)[nH]c(-c3cc(S(=O)(=O)N4CCN(C)CC4)ccc3OCC)nc12 | 0.834% |
| Cc1cccc(Nc2ccncc2S(=O)(=O)NC(=O)NC(C)C)c1 | -0.596% |
| NC(=O)CC[C@H](N)C(=O)O | -2.34% |
| CO[C@H]1C(=O)[C@]2(C)[C@@H](OC)C[C@H]3OC[C@@]3(OC(C)=O)[C@H]2[C@H](OC(=O)c2ccccc2)[C@]2(O)C[C@H](OC(=O)[C@H](O)[C@@H](NC(=O)OC(C)(C)C)c3ccccc3)C(C)=C1C2(C)C | 70.7% |

| Compound | growth inhibition |
| --- | --- |
| CC(C(=O)O)c1ccc(C(=O)c2cccs2)cc1 (stereo not drawn) | -0.802% |
| CC(=O)OCC(=O)[C@@]1(O)[C@H](C)C[C@H]2[C@@H]3CCC4=CC(=O)C=C[C@]4(C)[C@@]3(F)[C@@H](O)C[C@@]21C | 2.34% |
| C[C@@H](c1ncncc1F)[C@](O)(Cn1cncn1)c1ccc(F)cc1F | 1.22% |
| COc1nc(C)nc(Cl)c1NC1=NCCN1 | -1.76% |
| C[C@H](Cc1cc2c(c(C(N)=O)c1)N(CCCO)CC2)NCCOc1ccccc1OCC(F)(F)F | 3.54% |
| CC(C)(Oc1ccc(Cl)cc1)C(=O)O | 5.23% |
| N[C@@H]1CCCCN(c2c(F)cc3c(=O)c(C(=O)O)cn(C4CC4)c3c2Cl)C1 | -0.931% |
| COc1cc(NS(=O)(=O)c2ccc(N)cc2)nc(OC)n1 | 1.56% |
| CCC(NC(C)C)C(O)c1ccc(O)c(O)c1 (stereo not drawn) | 3.15% |
| CCN(CC)C(=S)SSC(=S)N(CC)CC | 50% |
| Cc1nc(Nc2ncc(C(=O)Nc3c(C)cccc3Cl)s2)cc(N2CCN(CCO)CC2)n1 | 20% |
| COC(=O)C1=C(C)NC(C)=C(C(=O)OC2CCCN(Cc3ccccc3)C2)C1c1cccc([N+](=O)[O-])c1 (stereo not drawn) | 33.4% |
| N[C@@H](Cc1cc(I)c(Oc2ccc(O)c(I)c2)c(I)c1)C(=O)O | 13.2% |
| O=C([O-])[C@H](O)[C@@H](O)[C@H](O)[C@H](O)CO.[Na+] | 3.09% |
| CN(C/C=C/c1ccccc1)Cc1cccc2ccccc12 | -1.49% |
| [O-][n+]1cccc(CO)c1 | -0.142% |
| CNC(=C[N+](=O)[O-])NCCSCc1csc(CN(C)C)n1 | -0.992% |
| Cc1ccc(C)c(OCCCC(C)(C)C(=O)O)c1 | -1.45% |
| N#Cc1ccc(C(c2ccc(C#N)cc2)n2cncn2)cc1 | 0.581% |

Each compound was assayed on SUDIPGIV (diffuse intrinsic pontine glioma line) in the same assay as above. Conditions: 33 µM.
Summary of the method: as §1

| Compound | growth inhibition |
| --- | --- |
| CC=CC1=C(C(=O)O)N2C(=O)[C@@H](NC(=O)[C@H](N)c3ccc(O)cc3)[C@H]2SC1 | -0.89% |
| O=C1[C@@H]2[C@H]3CC[C@H](C3)[C@@H]2C(=O)N1C[C@@H]1CCCC[C@H]1CN1CCN(c2nsc3ccccc23)CC1 | -0.0151% |
| CC(=O)S[C@@H]1CC2=CC(=O)CC[C@]2(C)[C@H]2CC[C@@]3(C)[C@@H](CC[C@@]34CCC(=O)O4)[C@H]12 | 1.73% |
| NCCC(O)(P(=O)(O)O)P(=O)(O)O | 1.34% |
| CCN(CC)C(=O)C1(c2ccccc2)CC1CN (stereo not drawn) | 1.15% |
| NC12CC3CC(CC(C3)C1)C2 | 0.117% |
| COc1ccc2cc(CCC(C)=O)ccc2c1 | -0.544% |
| Nc1ccc(/N=N/c2ccccc2)c(N)n1 | -2.91% |
| CN(C)C/C=C/C(=O)Nc1cc2c(Nc3ccc(F)c(Cl)c3)ncnc2cc1O[C@H]1CCOC1 | 10.9% |
| CC(C)OC(=O)C(C)(C)Oc1ccc(C(=O)c2ccc(Cl)cc2)cc1 | 1.24% |
| CCOc1ccccc1OC(c1ccccc1)C1CNCCO1 (stereo not drawn) | -0.307% |
| Cn1c(=O)c2c(ncn2CC(O)CO)n(C)c1=O (stereo not drawn) | 1.65% |
| CCCCCN(C)CCC(O)(P(=O)(O)O)P(=O)(O)O | -4.22% |
| COc1ccc(-n2nc(C(N)=O)c3c2C(=O)N(c2ccc(N4CCCCC4=O)cc2)CC3)cc1 | -1.21% |
| O=C(O)CCc1nc(-c2ccccc2)c(-c2ccccc2)o1 | -2.53% |
| N=C(N)NCCN1CCCCCCC1 | 0.15% |
| CCCc1nn(C)c2c(=O)[nH]c(-c3cc(S(=O)(=O)N4CCN(C)CC4)ccc3OCC)nc12 | -2.48% |
| Cc1cccc(Nc2ccncc2S(=O)(=O)NC(=O)NC(C)C)c1 | -1.46% |
| NC(=O)CC[C@H](N)C(=O)O | -1.24% |
| CO[C@H]1C(=O)[C@]2(C)[C@@H](OC)C[C@H]3OC[C@@]3(OC(C)=O)[C@H]2[C@H](OC(=O)c2ccccc2)[C@]2(O)C[C@H](OC(=O)[C@H](O)[C@@H](NC(=O)OC(C)(C)C)c3ccccc3)C(C)=C1C2(C)C | 22.5% |

| Compound | growth inhibition |
| --- | --- |
| CC(C(=O)O)c1ccc(C(=O)c2cccs2)cc1 (stereo not drawn) | -4.32% |
| CC(=O)OCC(=O)[C@@]1(O)[C@H](C)C[C@H]2[C@@H]3CCC4=CC(=O)C=C[C@]4(C)[C@@]3(F)[C@@H](O)C[C@@]21C | 5.88% |
| C[C@@H](c1ncncc1F)[C@](O)(Cn1cncn1)c1ccc(F)cc1F | -1.27% |
| COc1nc(C)nc(Cl)c1NC1=NCCN1 | -1.72% |
| C[C@H](Cc1cc2c(c(C(N)=O)c1)N(CCCO)CC2)NCCOc1ccccc1OCC(F)(F)F | 1.64% |
| CC(C)(Oc1ccc(Cl)cc1)C(=O)O | 0.614% |
| N[C@@H]1CCCCN(c2c(F)cc3c(=O)c(C(=O)O)cn(C4CC4)c3c2Cl)C1 | -3.46% |
| COc1cc(NS(=O)(=O)c2ccc(N)cc2)nc(OC)n1 | 0.337% |
| CCC(NC(C)C)C(O)c1ccc(O)c(O)c1 (stereo not drawn) | 1.08% |
| CCN(CC)C(=S)SSC(=S)N(CC)CC | -0.505% |
| Cc1nc(Nc2ncc(C(=O)Nc3c(C)cccc3Cl)s2)cc(N2CCN(CCO)CC2)n1 | -0.76% |
| COC(=O)C1=C(C)NC(C)=C(C(=O)OC2CCCN(Cc3ccccc3)C2)C1c1cccc([N+](=O)[O-])c1 (stereo not drawn) | 3.22% |
| N[C@@H](Cc1cc(I)c(Oc2ccc(O)c(I)c2)c(I)c1)C(=O)O | 14.9% |
| O=C([O-])[C@H](O)[C@@H](O)[C@H](O)[C@H](O)CO.[Na+] | 1.5% |
| CN(C/C=C/c1ccccc1)Cc1cccc2ccccc12 | 0.156% |
| [O-][n+]1cccc(CO)c1 | -0.682% |
| CNC(=C[N+](=O)[O-])NCCSCc1csc(CN(C)C)n1 | -0.124% |
| Cc1ccc(C)c(OCCCC(C)(C)C(=O)O)c1 | -0.859% |
| N#Cc1ccc(C(c2ccc(C#N)cc2)n2cncn2)cc1 | -0.66% |
